The values that follow come from PubChem BioAssay (NCI).

Compounds without any hit were thinned out: in the full panel of roughly 83,000, 20% have a hit.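 In brief: 96-well plates, 48 h treatment, single concentration, percent growth endpoint.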 Active and inactive are the calls of the source. How the source made its calls: active means growth percent below 10; inactive means the rest.

The subject of the assay is HL-60(TB) leukemia. The assay can be described thus: NCI-60 one-dose screen, 48 h (100 = growth as untreated, 0 = no growth, -100 = all killed). The following applies: 10 µM unless noted.
Regarding `Nc1nc(C(=O)N/N=C/c2ccc(F)cc2)nn1-c1ccc(S(N)(=O)=O)cc1`, the growth is 99.5% (inactive). `O=C(/C=C/c1cccnc1)/C=C/c1cccnc1`: the growth is -43.4% (active).

Turning to `Cc1ccc(C)c2c(C)c(C(=O)Nc3cccc(-n4cccn4)c3)oc12`, the growth is 87.9% [50 µM] (inactive). For the compound `O=C(O)C(c1ccccc1)N1C(=O)CSC1=S` (stereo not given), the growth is 129% (inactive). The figure for `COc1cc2c(cc1OC)C(=O)/C(=C/c1cccc(OCC(=O)c3ccccc3)c1)C2` is 89.8% (inactive); for `CCOC(=O)C(CCN(C)C)c1ccccc1` (stereo not given) it is 88.8% (inactive); for `CCCCCCCC(=O)SCC/C=C/[C@@H]1CC(=O)NCc2cccc(n2)C2=N[C@@](C)(CS2)C(=O)N[C@@H](C(C)C)C(=O)N1` it is 24.7% (inactive). For `Cn1c(COC(=O)N2CCCCC2)nc2c(N3CCOCC3)nc(-c3ccccc3)nc21`, the growth is -28% (active). As for `O=C(CSc1nc(-c2ccccc2)cn1-c1ccc(Cl)cc1)c1ccc([N+](=O)[O-])cc1`, the growth is 95.8% (inactive). On to `Nc1ccc(S(=O)(=O)Nc2cc(F)cc(F)c2)cc1`, for which the growth was 73% (inactive). With `Clc1ccc2c(c1)nnn1c3ncccc3c(Br)c21`, the growth is 113% (inactive). The figure for `CCOc1ccc(NC(=O)CSc2oc(-c3ccccc3)nc2S(=O)(=O)c2ccc(C)cc2)cc1` is 65.6% (inactive). With `CN(C)c1ccc2nc3ccc(=[N+](C)C)cc-3oc2c1`, the growth was -21% (active). For `CC(=O)c1cc(Nc2cc(C)nc(N)n2)cc(C(C)=O)c1`, the growth was 96.1% (inactive). The figure for `COc1ccc2nc3nc4ccc[nH]c4cc3c2c1` is 85.6% (inactive); for `C=C(C)[C@@H]1CC[C@]2(C)[C@H](CC=C3[C@@H]4CC(C)(C)CC[C@]4(C(N)=O)CC[C@]32C)[C@@]1(C)CCC#N` it is 16% (inactive); for `COc1ccc(C2C(c3nn[nH]n3)=C(N)Oc3c2ccc2ccccc32)cc1` (stereo not given) it is 31.9% (inactive). The figure for `Cc1ccc(-c2cc3nc(C(Cl)Cl)nc(-c4cccnc4)n3n2)cc1` is 10.5% (inactive). Consider `CC/C=C/[C@@H]1C=C[C@@H]2CCC[C@H]2[C@@H]1CC[C@H](O)[C@H](C)N`, for which the growth is -61.6% (active). Take `O=S(=O)(NCCNc1nccc(-c2c(-c3ccc(O)cc3)nc3sccn23)n1)c1cccc2ccccc12`: the growth is 90.3% (inactive). The figure for `O=c1ccc2nc(-c3ccccc3)nn(-c3ccccc3)c-2c1` is -45.5% (active); for `Cc1cc(CSc2ccccc2C(=O)N2CC=C(c3ccccc3)CC2)on1` it is 87.7% (inactive). As for `CC(C)=CC/C=C(/C)[C@H]1CC[C@]2(C)[C@@H]1CC[C@@H]1[C@@]3(C)CCCNC(C)(C)[C@@H]3CC[C@]12C`, the growth is -35.8% [100 µM] (active). As for `COC(=O)c1c2c(c(C)[n+]([O-])c1C)C(=O)C(NCc1cccc(OC)c1)=CC2=O`, the growth is -52.2% (active). With `COC(=O)C(N)CC(C)C` (stereo not given), the growth was 94.6% (inactive).

Turning to `Cc1ccc(NC(=O)Nc2c(Cl)cccc2Cl)cn1`, the growth is 71.3% (inactive).

In the case of `O=C1Nc2ccc(Br)cc2C12Oc1ccccc1C1CC(c3ccc(F)cc3)=NN12` (stereo not given), the growth was 92.9% (inactive).

Consider `COC(=O)c1ccc(NC(=O)c2ccc(-c3cccc([N+](=O)[O-])c3)o2)cc1`, for which the growth is 101% (inactive). As to `CCc1nc(N)nc(N)c1C#CC(C)c1cc(-c2ccnc(C)c2)c2oc(C)nc2c1` (stereo not given), the growth is -42.4% (active).

With `CCN(Cc1ccccc1)c1ccc(SC#N)cc1`, the growth is 20.3% (inactive). The figure for `Nc1ccc(C2=NNC(=O)Cc3cc4c(cc32)OCCO4)cc1Cl` is 7.27% (active); for `COc1ccc(C2CC(c3ccc(Nc4nc(Nc5ccc(F)cc5)nc(Nc5ccc(F)cc5)n4)cc3)=NN2C(C)=O)cc1` (stereo not given) it is 17.1% (inactive); for `C=C(CNCCc1ccc(O)cc1)[C@@H]1CC[C@]2(COC3CCCCO3)CC[C@]3(C)[C@H](CC[C@@H]4[C@@]5(C)CCC(N)C(C)(C)[C@@H]5CC[C@]43C)[C@@H]12` (stereo not given in full) it is -75.6% (active).

With `O=C(CCCC(=O)Nc1ccc(-n2nnc3cc(Cl)c(Cl)cc32)cc1)Nc1ccc(-n2nnc3cc(Cl)c(Cl)cc32)cc1`, the growth is 75.9% (inactive).

With `O=C(NNc1ccccc1)C1CCCN1` (stereo not given), the growth was 9.36% (active). The figure for `Cc1ccccc1NC(=O)Cn1cc(CN2CCN(c3ccnc4cc(Cl)ccc34)CC2)nn1` is 22.2% (inactive). Turning to `CCOc1ccc(C(=O)NCC(C)C)cc1`, the growth is 94.9% (inactive). For the compound `C=CCN1C(=O)/C(=C/C(=O)OC)S/C1=N\NC(=O)c1cc2ccc1/C=C\c1ccc(cc1)/C=C\2`, the growth was 91.8% (inactive). Regarding `CC(C)OCC1CO1` (stereo not given), the growth is 103% (inactive). For the compound `O=C(N=c1oc2ccccc2cc1-c1cc2ccccc2[nH]1)c1ccc(Cl)cc1`, the growth was 26.2% (inactive).
